The values below come from ChEMBL document CHEMBL2218924, “A broad activity screen in support of a chemogenomic map for kinase signalling research and drug discovery” (Biochem J, 2013).

The target in assay [1] is T1, Muscle, skeletal receptor tyrosine-protein kinase (Homo sapiens) (UniProt O15146).
T1 sequence (whole entry): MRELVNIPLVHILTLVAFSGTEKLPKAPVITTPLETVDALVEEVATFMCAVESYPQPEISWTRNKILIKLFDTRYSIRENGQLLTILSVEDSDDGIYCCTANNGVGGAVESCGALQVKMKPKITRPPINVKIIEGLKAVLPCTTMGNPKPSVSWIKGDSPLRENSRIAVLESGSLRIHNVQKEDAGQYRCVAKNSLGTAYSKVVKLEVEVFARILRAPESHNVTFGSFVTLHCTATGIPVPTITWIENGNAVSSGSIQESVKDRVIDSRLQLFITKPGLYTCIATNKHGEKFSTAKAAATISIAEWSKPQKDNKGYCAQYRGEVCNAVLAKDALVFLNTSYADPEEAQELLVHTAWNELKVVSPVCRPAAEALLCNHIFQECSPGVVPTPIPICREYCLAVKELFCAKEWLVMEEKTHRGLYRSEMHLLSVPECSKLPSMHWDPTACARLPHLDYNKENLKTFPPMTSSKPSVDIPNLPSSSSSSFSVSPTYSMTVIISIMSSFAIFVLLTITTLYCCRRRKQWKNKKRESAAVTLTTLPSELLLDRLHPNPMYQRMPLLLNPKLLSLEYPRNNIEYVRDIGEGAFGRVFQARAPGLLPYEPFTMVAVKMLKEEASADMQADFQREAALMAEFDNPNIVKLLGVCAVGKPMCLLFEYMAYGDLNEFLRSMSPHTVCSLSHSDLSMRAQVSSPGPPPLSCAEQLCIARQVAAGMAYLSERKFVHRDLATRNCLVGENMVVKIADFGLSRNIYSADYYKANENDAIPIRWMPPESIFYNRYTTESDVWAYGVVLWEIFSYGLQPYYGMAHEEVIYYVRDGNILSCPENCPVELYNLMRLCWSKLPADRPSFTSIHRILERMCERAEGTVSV
The conditions noted are these: at 1 µM.

For assay [2], the target named is T1, Muscle, skeletal receptor tyrosine-protein kinase (Homo sapiens). Particulars: at 10 µM.
Assay [3] concerns the target T2, Serine/threonine-protein kinase Nek11 (Homo sapiens) (UniProt Q8NG66).
T2 sequence (whole entry): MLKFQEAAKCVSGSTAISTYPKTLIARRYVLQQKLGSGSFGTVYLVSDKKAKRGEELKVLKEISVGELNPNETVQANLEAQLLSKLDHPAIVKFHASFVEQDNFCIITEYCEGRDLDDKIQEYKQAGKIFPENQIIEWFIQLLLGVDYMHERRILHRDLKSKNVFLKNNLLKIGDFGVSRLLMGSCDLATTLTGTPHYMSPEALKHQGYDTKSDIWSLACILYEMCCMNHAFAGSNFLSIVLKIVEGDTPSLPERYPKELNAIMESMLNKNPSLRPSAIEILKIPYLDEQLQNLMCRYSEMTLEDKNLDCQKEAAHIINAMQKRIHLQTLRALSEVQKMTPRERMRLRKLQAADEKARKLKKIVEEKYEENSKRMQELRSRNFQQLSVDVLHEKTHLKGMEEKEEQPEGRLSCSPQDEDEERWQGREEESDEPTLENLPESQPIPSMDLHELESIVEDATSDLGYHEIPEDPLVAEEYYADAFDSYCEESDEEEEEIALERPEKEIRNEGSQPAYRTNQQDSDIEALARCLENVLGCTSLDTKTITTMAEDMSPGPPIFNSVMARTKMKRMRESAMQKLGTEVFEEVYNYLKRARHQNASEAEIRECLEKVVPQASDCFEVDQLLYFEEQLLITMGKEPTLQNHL
Particulars: at 1 µM.

Assay [4] addresses T2, Serine/threonine-protein kinase Nek11 (Homo sapiens). The conditions noted are these: at 10 µM.
Assay [5] deals with T3, Serine/threonine-protein kinase Nek2 (Homo sapiens) (UniProt P51955).
T3 sequence (whole entry): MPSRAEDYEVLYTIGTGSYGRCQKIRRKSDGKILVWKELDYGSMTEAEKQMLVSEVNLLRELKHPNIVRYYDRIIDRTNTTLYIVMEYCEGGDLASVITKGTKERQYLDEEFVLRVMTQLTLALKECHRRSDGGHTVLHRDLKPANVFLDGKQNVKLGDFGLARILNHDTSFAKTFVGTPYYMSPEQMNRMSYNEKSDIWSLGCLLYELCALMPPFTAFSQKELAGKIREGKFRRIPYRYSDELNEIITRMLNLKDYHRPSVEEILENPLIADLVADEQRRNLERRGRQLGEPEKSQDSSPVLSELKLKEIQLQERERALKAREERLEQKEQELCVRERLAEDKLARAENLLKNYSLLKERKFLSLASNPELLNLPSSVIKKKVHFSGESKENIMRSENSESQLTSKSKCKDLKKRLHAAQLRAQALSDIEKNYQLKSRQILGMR
The conditions noted are these: at 1 µM.

Assay [6] addresses T3, Serine/threonine-protein kinase Nek2 (Homo sapiens). The conditions noted are these: at 10 µM.
The target of assay [7] is T4, Serine/threonine-protein kinase Nek3 (Homo sapiens) (UniProt P51956).
T4 sequence (whole entry): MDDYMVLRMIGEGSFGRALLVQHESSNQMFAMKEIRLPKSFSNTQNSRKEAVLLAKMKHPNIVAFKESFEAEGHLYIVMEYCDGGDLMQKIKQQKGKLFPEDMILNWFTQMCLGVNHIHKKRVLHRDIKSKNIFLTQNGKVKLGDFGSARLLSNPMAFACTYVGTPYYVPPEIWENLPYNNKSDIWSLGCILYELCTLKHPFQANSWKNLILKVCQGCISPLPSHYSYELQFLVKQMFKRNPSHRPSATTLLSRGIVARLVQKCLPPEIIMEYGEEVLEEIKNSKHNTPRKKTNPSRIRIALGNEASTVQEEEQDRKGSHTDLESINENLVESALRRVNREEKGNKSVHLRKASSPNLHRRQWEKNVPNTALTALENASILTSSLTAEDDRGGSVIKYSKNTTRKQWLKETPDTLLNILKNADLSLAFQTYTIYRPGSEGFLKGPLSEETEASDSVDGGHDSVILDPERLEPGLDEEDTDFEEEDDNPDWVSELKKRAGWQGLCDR
Particulars: at 1 µM.

For assay [8], the target named is T4, Serine/threonine-protein kinase Nek3 (Homo sapiens). Particulars: at 10 µM.
Assay [9] concerns the target T5, Testis-specific serine/threonine-protein kinase 1 (Homo sapiens) (UniProt Q9BXA7).
T5 sequence (whole entry): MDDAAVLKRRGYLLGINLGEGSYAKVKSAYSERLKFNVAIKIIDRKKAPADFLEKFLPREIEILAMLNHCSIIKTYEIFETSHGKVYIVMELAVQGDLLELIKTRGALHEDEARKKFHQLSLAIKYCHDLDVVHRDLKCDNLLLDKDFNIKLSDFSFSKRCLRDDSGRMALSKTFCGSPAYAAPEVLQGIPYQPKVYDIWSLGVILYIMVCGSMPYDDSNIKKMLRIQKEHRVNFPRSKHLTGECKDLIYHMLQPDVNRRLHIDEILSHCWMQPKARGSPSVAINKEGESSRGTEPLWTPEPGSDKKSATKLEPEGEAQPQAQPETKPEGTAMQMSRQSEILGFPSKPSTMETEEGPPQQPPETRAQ
The conditions noted are these: at 1 µM.

The target in assay [10] is T5, Testis-specific serine/threonine-protein kinase 1 (Homo sapiens). The conditions noted are these: at 10 µM.
In assay [11] the target is T6, Testis-specific serine/threonine-protein kinase 2 (Homo sapiens) (UniProt Q96PF2).
T6 sequence (whole entry): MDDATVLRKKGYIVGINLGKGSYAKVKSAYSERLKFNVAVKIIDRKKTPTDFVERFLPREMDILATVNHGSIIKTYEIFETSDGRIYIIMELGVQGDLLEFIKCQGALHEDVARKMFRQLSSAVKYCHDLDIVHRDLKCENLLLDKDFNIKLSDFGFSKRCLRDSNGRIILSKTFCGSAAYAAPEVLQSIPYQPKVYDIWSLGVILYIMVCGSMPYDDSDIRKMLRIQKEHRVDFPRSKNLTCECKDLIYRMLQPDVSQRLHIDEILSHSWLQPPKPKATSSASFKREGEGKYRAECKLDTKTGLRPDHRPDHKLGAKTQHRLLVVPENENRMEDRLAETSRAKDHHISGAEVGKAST
Particulars: at 10 µM.

Assay [12] addresses T7, Tyrosine-protein kinase Tec (Homo sapiens) (UniProt P42680).
T7 sequence (whole entry): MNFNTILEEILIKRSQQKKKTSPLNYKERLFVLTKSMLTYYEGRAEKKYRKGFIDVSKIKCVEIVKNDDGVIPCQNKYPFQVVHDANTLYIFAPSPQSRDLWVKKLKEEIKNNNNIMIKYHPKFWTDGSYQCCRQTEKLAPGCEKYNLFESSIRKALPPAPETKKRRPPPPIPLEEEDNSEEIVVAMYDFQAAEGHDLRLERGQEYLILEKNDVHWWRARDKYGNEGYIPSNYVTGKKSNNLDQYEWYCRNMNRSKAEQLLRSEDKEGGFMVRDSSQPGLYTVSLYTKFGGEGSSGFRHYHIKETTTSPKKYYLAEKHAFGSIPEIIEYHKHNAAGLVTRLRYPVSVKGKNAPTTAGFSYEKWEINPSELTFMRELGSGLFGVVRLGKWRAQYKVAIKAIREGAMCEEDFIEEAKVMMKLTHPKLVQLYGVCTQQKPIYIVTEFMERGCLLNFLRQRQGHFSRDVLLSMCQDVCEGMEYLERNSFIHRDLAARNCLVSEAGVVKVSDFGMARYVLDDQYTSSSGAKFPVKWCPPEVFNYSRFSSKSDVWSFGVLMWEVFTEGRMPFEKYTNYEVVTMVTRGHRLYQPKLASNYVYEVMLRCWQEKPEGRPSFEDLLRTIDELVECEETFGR
The conditions noted are these: at 1 µM.

The target of assay [13] is T7, Tyrosine-protein kinase Tec (Homo sapiens). The conditions noted are these: at 10 µM.
The target in assay [14] is Angiopoietin-1 receptor (Homo sapiens) (UniProt Q02763). Particulars: at 10 µM.
Chain of Angiopoietin-1 receptor (Homo sapiens) (Q02763 whole entry): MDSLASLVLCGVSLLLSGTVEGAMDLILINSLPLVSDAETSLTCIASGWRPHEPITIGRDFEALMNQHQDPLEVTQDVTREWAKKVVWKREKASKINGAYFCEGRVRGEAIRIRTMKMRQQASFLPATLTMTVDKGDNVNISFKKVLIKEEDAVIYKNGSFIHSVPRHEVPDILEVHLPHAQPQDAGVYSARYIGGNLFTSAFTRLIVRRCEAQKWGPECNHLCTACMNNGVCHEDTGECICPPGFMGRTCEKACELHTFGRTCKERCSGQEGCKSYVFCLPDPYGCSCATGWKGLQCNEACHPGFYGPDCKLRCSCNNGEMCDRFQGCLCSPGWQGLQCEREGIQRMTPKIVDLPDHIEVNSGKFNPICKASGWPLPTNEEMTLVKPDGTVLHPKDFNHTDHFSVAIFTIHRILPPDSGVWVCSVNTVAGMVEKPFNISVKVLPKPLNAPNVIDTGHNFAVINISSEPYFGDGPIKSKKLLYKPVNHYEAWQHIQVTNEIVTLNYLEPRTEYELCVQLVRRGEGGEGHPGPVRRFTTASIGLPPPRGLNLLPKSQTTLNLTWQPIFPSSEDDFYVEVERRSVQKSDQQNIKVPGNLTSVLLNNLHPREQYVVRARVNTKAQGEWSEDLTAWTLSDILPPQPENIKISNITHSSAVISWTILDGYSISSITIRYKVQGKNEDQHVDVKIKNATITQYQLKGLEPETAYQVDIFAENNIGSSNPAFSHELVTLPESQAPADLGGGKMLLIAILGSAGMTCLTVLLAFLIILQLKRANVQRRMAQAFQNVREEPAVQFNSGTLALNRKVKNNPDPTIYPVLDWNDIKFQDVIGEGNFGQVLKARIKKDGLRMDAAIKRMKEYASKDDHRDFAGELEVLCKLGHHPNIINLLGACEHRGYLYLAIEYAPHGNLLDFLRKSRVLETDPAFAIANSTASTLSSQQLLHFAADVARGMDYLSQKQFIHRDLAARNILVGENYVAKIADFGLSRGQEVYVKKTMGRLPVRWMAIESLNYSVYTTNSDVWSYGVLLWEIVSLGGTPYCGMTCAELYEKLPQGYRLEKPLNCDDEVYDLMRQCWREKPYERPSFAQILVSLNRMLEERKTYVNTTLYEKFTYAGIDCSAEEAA
Assay [15] has as its target High affinity nerve growth factor receptor (Homo sapiens) (UniProt P04629). The conditions noted are these: at 1 µM.
Assay [16] shares this target. The conditions noted are these: at 10 µM.
In assay [17] the target is BDNF/NT-3 growth factors receptor (Homo sapiens) (UniProt Q16620). The conditions noted are these: at 1 µM.
Chain of BDNF/NT-3 growth factors receptor (Homo sapiens) (Q16620 32-822 limits assumed): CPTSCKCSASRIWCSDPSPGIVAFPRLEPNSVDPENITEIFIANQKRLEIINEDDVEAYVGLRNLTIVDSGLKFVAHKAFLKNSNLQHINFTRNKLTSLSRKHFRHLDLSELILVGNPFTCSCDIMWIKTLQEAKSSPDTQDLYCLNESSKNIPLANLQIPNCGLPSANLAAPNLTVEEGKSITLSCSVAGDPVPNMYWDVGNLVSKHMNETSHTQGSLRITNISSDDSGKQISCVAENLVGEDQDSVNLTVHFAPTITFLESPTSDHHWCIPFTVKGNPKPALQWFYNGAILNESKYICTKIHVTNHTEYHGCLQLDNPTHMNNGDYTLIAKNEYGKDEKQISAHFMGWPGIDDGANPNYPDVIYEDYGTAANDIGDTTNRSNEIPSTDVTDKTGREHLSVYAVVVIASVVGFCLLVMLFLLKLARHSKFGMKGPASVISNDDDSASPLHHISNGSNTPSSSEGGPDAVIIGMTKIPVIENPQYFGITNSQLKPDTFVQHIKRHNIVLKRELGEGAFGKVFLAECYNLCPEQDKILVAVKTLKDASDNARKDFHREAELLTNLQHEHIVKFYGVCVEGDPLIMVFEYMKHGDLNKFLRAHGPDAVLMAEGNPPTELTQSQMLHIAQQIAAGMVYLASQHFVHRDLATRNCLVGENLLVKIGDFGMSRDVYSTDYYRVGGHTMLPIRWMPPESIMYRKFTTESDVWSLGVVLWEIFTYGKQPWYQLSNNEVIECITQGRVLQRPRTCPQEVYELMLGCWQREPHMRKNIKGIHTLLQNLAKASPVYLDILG
Assay [18] has as its target Serine/threonine-protein kinase tousled-like 2 (Homo sapiens) (UniProt Q86UE8). Particulars: at 1 µM.
The target is the same in assay [19]. The conditions noted are these: at 10 µM.
Assay [20] concerns the target Angiopoietin-1 receptor (Homo sapiens) (UniProt Q02763). The conditions noted are these: at 1 µM.

Chain of Serine/threonine-protein kinase tousled-like 2 (Homo sapiens) (Q86UE8 whole entry, looked up): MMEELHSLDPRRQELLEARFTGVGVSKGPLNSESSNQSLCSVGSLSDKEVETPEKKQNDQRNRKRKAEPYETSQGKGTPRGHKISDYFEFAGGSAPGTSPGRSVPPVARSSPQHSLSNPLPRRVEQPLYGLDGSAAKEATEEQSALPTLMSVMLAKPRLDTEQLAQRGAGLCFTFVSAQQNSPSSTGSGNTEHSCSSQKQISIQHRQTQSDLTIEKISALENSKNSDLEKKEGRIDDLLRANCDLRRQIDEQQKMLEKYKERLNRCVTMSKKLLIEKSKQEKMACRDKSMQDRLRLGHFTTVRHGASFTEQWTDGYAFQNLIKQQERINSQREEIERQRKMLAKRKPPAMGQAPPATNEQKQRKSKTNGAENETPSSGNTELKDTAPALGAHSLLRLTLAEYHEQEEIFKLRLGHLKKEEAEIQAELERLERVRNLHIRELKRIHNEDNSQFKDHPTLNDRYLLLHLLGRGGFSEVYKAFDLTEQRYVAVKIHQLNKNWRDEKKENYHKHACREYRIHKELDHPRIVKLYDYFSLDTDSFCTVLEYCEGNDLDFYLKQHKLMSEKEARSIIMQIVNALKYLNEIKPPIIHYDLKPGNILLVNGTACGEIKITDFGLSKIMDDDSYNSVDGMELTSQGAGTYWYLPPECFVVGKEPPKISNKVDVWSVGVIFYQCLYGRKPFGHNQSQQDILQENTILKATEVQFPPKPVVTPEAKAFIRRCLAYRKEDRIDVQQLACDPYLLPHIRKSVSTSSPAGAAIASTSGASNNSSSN
Chain of High affinity nerve growth factor receptor (Homo sapiens) (P04629 33-796 limits assumed): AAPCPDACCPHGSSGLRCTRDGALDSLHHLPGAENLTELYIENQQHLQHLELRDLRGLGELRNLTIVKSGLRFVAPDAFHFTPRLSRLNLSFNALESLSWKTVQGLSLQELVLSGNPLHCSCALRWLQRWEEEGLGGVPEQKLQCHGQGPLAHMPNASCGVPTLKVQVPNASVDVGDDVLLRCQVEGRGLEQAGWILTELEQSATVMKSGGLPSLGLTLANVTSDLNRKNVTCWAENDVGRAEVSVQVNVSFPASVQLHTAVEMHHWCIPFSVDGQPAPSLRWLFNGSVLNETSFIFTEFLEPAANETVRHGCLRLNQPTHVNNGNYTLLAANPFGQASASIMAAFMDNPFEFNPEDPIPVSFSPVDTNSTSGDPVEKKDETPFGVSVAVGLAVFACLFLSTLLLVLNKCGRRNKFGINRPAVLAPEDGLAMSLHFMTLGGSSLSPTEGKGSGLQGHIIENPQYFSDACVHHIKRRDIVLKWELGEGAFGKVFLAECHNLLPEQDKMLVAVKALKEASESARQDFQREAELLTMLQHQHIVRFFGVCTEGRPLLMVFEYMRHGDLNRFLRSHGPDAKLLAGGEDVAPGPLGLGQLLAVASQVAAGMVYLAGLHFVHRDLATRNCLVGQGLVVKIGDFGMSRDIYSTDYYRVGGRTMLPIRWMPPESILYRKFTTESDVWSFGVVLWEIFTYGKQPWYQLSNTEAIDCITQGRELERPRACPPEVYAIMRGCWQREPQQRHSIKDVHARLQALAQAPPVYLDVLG

As for `CCN(CC)C(=O)c1ccc(Nc2nc(OCC3CCCCC3)c3nc[nH]c3n2)cc1`, the residual activity in [1] is 32%; in assay [2], 4%; in assay [3], 67%; in [4], 41%; in assay [5], 68%; in assay [6] it was 11%. Besides, the residual activity in [7] was found to be 47%; in assay [8] it was 18%; in assay [9], 14%; in [10], 2%; in [11], 14%; in assay [12], 24%. The residual activity in [13] came to 2%; in assay [14] it was 8%; in assay [15] it was 8%; in assay [16], 0%; in [17] it was 36%.
Turning to `O=C1c2ccccc2-[n+]2ccc3c([nH]c4ccccc43)c21`, the residual activity in [1] amounted to 85%; in assay [2], 88%; in assay [3], 48%; in assay [4], 44%; in [5] it was 90%; in [6], 87%. In addition, the residual activity in assay [7] turned out to be 88%; in assay [8], 90%; in assay [18], 80%; in [19] it was 83%; in assay [9], 90%; in [10] it was 89%. For the same compound, the residual activity came to 86% in assay [11]; 77% in assay [12]; 74% in assay [13]; 90% in assay [20]; 78% in assay [14]; 83% in assay [15]. The residual activity came out at 47% in assay [16] and 89% in assay [17].
`Cc1ccc(NC2=CC(=O)c3sc(C)nc3C2=O)cc1`: the residual activity in [1] was 90%; in assay [2] it was 85%; in assay [3], 66%; in assay [4] it was 75%; in assay [5], 91%; in assay [6], 89%. The residual activity was determined as 81% in assay [7]; 101% in [8]; 87% in [18]; 84% in assay [19]; 92% in assay [9]; 98% in [10]. Besides, the residual activity in assay [11] came to 86%; in [12] it was 85%; in assay [13], 93%; in assay [20], 100%; in assay [14] it was 99%; in [15], 89%. In addition, the residual activity worked out at 88% in [16] and 102% in [17].
As to `CO[C@@H]1[C@H](N(C)C(=O)c2ccccc2)C[C@H]2O[C@]1(C)n1c3ccccc3c3c4c(c5c6ccccc6n2c5c31)C(=O)NC4`, the residual activity was determined as 32% in assay [1]; 13% in assay [2]; 47% in assay [3]; 49% in assay [4]; 82% in assay [5]; 86% in assay [6]. For the same compound, the residual activity in assay [7] was determined as 102%; in assay [8] it was 37%; in assay [19] it was 72%; in assay [9] it was 15%; in assay [10], 6%; in assay [11], 30%. Also, the residual activity in assay [12] was 85%; in assay [13], 40%; in assay [20] it was 133%; in assay [14], 73%; in assay [15], 0%; in assay [16] it was -1%. In addition, the residual activity in assay [17] worked out at 23%.
On to `Cc1cncc2cccc(S(=O)(=O)N3CCCN(C(=O)CN)C[C@H]3C)c12`, for which the residual activity turned out to be 90% in assay [1]; 67% in assay [2]; 88% in [3]; 86% in assay [4]; 78% in assay [5]; 92% in assay [6]. Besides, the residual activity was determined as 82% in assay [19]; 95% in assay [9]; 79% in [10]; 94% in [11]; 100% in assay [12]; 77% in [13]. For the same compound, the residual activity in [20] is 78%; in [14], 40%; in assay [15], 64%; in assay [16], -1%.

A word on the residual activity: it is the signal under treatment as a percentage of the control signal.
